Calls of active or inactive are those of the source. How the source made its calls: active means hit-call score of the fitted dose curve at least 0.9, where 1 is the maximum; inactive means score below 0.9.
Experiment: CCTE_Shafer_MEA_dev_firing_rate_mean: CCTE's Neural Network Formation Assay for Mean Firing Rate, Shafer Lab (AID 2284031)
Description: CCTE_Shafer_MEA_dev assay is conducted using Axion Biosystems 48 well microelectrode array (MEA) plates and Maestro recording system. Each well of the MEA plate contains a grid of 16 microelectrodes embedded in the culture surface. Electrically active cells, such as neurons, can be cultured over the electrodes, and electrical activity in these cells can be recorded extracellularly. The spontaneous firing of neurons is captured from each electrode on a microsecond timescale providing both temporally and spatially precise data. […] The CCTE_Shafer_MEA_dev assay uses primary cultures of rat cortical neurons. Recordings are made on days post-plating 5, 7, 9 and 12. As these cultures mature over time, neural networks develop functional activity and form cohesive networks in which electrical activity can be highly coordinated. CCTE_Shafer_MEA_dev_firing_rate_mean is 1 of 19 assay components of the CCTE_Shafer_MEA_dev assay. It measures the frequency of spikes (action potential firings) as the total number of spikes divided by the length of the recording in a microelectrode array (MEA) using Axion Biosystems Maestro 768 channel amplifier with the AxIS adaptive spike detector. The firing rate is averaged across the active electrodes to report a well-mean value. To collapse across multiple recordings made on days post-plating 5, 7, 9 and 12, the trapezoidal area-under-the-curve of the component is calculated.Data from the assay component CCTE_Shafer_MEA_dev_firing_rate_mean was analyzed into 1 assay endpoint. This assay endpoint, CCTE_Shafer_MEA_dev_firing_rate_mean, was analyzed in the negative analysis fitting direction relative to DMSO as the negative control and baseline of activity. Using a type of functional reporter, gain or loss-of-signal activity can be used to understand electrical activity.
On the day prior to culture, each well was coated thoroughly with 150 uL of 0.05% polyethyleneimine (PEI, Sigma Cat P3143) in 50 mM HEPES (Sigma Cat H7523) at a pH of 8. The plate was incubated at 37C for one hour. PEI was rinsed out with 500 uL of sterile water three times. Plates were stored at 4C until the day of culture. This culture was plated at a seeding density of 1.5 x 10^5 cells/well on a 48-well MEA plate, prepared as described above. Cells were administered via a 25 uL media/laminin ([…]; Sigma Cat L2020-1MG) drop directly onto the microelectrode array, as adding the cells with the laminin results in better attachment than pre-coating with laminin. After 2 hours, an additional 475 uL of cortical media was added and the cells returned to the incubator. Exposure starts at day 0 of plating and is continued over twelve days of network development until the experiment is terminated. Cells are fed with fresh medium on DIV 5 and 9, following the recordings on those days. The entire volume of media in the well is exchanged and any vehicle or compound treatment is renewed. Complete details are found in OP-NHEERL/ISTD/SBB/TJS/2015-03-r0 (available on request, email shafer.tim@epa.gov). Measurement of the electrical activity is non-invasive, and recordings can be made from the same plate over multiple different days of the culture. In cortical neurons, this allows for the measurement of extracellular action potentials over the period during which networks form in the MEA plate.

outcome, inactive:
O=C1CCC(N2C(=O)c3ccccc3C2=O)C(=O)N1 (stereo not given)
CC[C@H]1OC(=O)[C@H](C)[C@@H](O[C@H]2C[C@@](C)(OC)[C@@H](O)[C@H](C)O2)[C@H](C)[C@@H](O[C@@H]2O[C@H](C)C[C@H](N(C)C)[C@H]2O)[C@](C)(O)C[C@@H](C)C(=O)[C@H](C)[C@@H](O)[C@]1(C)O
Cn1c(=O)c2c(ncn2C)n(C)c1=O
CNCc1ccc(NC(=O)c2c[nH]c3c2C(=O)CCC3)cc1
O=P(OC(CCl)CCl)(OC(CCl)CCl)OC(CCl)CCl
Nc1nc2ncc(CNc3ccc(C(=O)N[C@@H](CCC(=O)O)C(=O)O)cc3)nc2c(=O)[nH]1
COc1ccc(-n2nc(C(F)F)cc2-c2ccc(S(C)=O)cc2)cc1 (stereo not given)
NC(=O)NO
CC[C@H](C)C(=O)O[C@H]1C[C@@H](C)C=C2C=C[C@H](C)[C@H](CC[C@@H]3C[C@@H](O)CC(=O)O3)[C@H]21
CCC(C)(C)C(=O)O[C@H]1C[C@@H](C)C=C2C=C[C@H](C)[C@H](CC[C@@H]3C[C@@H](O)CC(=O)O3)[C@H]21

Source: PubChem BioAssay (EPA / NIEHS)
